Holding throughout (assay): RPB-ELISA
Holding throughout (details): tags: N-terminal luciferase, C-terminal 6xHis; label: 5'-biotin; ssRNA

For one assay, the target named is T1, NL_v2_PPR20 (Artificial Sequence).
T1 chain: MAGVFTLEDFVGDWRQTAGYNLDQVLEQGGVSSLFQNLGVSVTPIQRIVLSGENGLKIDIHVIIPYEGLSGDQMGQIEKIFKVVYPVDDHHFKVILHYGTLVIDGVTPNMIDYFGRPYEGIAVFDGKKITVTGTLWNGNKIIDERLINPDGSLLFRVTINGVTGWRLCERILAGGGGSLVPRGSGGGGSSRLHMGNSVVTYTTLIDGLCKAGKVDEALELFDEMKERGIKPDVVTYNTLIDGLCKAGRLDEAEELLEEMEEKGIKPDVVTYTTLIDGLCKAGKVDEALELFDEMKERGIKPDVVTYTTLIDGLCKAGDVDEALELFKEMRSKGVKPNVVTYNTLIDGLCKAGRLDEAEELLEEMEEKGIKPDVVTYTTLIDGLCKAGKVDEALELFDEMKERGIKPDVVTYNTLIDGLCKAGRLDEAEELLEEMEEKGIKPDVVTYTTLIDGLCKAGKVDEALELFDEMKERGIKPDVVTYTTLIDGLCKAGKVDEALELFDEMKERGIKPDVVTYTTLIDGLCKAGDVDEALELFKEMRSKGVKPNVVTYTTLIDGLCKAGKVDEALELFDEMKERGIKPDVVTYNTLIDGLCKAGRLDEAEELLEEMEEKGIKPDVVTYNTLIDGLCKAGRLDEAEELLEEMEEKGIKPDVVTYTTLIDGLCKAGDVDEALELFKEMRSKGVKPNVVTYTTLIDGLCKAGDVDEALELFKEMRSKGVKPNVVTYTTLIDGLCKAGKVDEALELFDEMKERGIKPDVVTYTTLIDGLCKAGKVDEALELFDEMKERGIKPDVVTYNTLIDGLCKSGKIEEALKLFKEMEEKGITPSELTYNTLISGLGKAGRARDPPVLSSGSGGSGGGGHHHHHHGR
A digest of the protocol: (§1)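 5′-biotinylated 30-base RNA probes holding 18-base targets were captured on streptavidin plates, blocked, then bound 30 min at room temperature with E. coli lysate of luciferase-fused PPR protein (1.5×10⁸ LU/μL) in Tris-HCl pH 7.6 buffer. After washing, luminescence minus no-RNA background gave binding power.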

The target in the next assay is T2, NL_v2_PPR22 (Artificial Sequence).
T2 chain: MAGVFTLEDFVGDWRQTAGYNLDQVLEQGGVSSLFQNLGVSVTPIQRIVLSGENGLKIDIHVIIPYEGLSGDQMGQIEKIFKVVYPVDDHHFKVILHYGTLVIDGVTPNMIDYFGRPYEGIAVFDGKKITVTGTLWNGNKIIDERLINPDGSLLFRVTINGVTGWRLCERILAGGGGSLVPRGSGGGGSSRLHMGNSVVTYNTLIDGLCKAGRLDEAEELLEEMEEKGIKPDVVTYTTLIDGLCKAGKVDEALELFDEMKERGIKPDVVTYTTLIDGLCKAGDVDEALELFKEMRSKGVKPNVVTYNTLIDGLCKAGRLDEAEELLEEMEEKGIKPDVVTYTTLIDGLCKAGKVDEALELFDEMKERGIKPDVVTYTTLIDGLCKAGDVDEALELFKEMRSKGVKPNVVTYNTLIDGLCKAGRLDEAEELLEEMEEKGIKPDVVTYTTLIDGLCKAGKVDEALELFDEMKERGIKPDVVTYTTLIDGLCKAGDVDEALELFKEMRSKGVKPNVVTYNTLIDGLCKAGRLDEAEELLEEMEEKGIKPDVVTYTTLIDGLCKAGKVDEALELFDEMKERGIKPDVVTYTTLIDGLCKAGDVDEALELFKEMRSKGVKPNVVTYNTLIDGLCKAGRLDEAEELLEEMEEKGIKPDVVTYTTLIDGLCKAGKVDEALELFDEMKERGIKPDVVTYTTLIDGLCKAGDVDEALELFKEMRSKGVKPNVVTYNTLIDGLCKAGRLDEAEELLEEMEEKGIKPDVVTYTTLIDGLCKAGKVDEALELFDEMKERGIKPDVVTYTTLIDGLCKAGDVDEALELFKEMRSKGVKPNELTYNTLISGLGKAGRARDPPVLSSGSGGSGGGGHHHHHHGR
A digest of the protocol:
as §1

For the next assay, the target named is T3, NL_v2_PPR16 (Artificial Sequence).
T3 chain: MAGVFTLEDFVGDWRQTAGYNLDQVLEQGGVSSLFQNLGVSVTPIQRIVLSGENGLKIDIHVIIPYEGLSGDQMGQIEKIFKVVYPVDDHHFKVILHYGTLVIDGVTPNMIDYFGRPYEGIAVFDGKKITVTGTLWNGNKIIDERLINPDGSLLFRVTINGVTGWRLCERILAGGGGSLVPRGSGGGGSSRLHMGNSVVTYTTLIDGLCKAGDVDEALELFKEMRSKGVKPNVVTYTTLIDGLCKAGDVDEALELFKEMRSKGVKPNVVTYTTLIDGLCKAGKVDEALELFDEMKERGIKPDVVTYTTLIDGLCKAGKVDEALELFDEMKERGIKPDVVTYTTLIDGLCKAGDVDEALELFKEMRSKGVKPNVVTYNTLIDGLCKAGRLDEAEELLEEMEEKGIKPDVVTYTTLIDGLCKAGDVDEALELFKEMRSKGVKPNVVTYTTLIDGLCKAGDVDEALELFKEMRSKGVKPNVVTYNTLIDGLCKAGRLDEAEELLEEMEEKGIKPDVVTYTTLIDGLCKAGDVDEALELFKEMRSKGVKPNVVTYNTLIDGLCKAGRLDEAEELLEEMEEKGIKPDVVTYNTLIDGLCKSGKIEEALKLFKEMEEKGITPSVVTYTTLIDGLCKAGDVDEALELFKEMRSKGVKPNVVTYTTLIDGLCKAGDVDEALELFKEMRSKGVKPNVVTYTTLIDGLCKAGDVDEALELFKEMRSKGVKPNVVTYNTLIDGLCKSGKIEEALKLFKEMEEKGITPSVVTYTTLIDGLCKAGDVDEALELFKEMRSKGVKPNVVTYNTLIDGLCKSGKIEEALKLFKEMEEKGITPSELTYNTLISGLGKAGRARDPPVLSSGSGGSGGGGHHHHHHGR
The essentials:
as §1

The target of a further assay is T4, v3.1_PPR7 (Artificial Sequence).
T4 chain: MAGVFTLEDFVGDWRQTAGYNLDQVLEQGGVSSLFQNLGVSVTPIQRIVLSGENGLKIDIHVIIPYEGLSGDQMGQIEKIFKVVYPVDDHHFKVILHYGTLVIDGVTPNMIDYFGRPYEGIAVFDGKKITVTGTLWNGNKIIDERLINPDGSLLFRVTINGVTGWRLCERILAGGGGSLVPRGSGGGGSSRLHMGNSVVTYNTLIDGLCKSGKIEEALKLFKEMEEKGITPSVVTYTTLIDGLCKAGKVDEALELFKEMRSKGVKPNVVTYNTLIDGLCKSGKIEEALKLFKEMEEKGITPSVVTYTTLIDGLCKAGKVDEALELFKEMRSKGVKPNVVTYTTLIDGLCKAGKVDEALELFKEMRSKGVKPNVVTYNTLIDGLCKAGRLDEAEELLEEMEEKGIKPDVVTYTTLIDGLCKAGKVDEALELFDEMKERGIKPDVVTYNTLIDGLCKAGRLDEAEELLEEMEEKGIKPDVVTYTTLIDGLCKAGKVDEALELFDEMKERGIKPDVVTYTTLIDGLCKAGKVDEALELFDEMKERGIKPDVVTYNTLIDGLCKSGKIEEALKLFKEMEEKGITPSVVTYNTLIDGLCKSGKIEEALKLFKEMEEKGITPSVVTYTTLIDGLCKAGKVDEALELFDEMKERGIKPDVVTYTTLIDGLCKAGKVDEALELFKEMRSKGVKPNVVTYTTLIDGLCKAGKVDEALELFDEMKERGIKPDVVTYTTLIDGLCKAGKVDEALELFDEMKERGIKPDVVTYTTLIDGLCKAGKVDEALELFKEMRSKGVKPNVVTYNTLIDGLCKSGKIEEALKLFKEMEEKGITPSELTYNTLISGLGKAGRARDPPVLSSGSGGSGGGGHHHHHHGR
The essentials:
(§2)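 5′-biotinylated 30-base RNA probes (18-base target) immobilised on streptavidin plates, then bound 30 min at RT by E. coli lysate with luciferase-fused PPR protein (1.5×10⁸ LU/μL) in Tris pH 7.6 buffer. Binding = luminescence minus no-RNA background.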

The next assay deals with T5, v3.1_PPR22 (Artificial Sequence).
T5 chain: T2 chain with D283K, D388K, D493K, D598K, D703K, D808K
The essentials: as §2

Changes are numbered by the printed parent chain.

With GUGGGGGUGGUAGGAAAU, the binding signal in the assay with NL_v2_PPR20 stood at 22.4 log2 luminescence; in the assay with NL_v2_PPR22, 21 log2 luminescence; with NL_v2_PPR16, 22.1 log2 luminescence; with v3.1_PPR7 it was 24.2 log2 luminescence; with v3.1_PPR22 it was 20.8 log2 luminescence.

As to GACUCAGGAAUCGGCUCU, the binding signal with v3.1_PPR7 was found to be 21 log2 luminescence.

Regarding GGUGGUGAGGCCCUGGGC, the binding signal with NL_v2_PPR20 was 21.1 log2 luminescence; with v3.1_PPR7 it was 23.8 log2 luminescence; with v3.1_PPR22 it was 20.9 log2 luminescence.

GGUUAGAGAUACAGUGUG: the binding signal with v3.1_PPR7 came to 23.4 log2 luminescence.

Consider GUCAGAGGGUUCUGGAUU, for which the binding signal with v3.1_PPR7 was found to be 21.3 log2 luminescence.

Values taken from US20220289795, “EFFICIENT METHOD FOR PREPARING PPR PROTEIN AND USE OF THE SAME” (EditForce, Inc., published 2022).
